Sampled rows, rich in hits. Any-hit rate of the full collection: about 6.3%.
RORg inh – qHTS for inhibitors of ROR gamma transcriptional activity. actives 5.4% (n = 310,000). AID 2551, 2010. Nuclear receptor ROR-gamma (Mus musculus), P51450. Drosophila S2 Gal4-RORgamma UAS-luciferase reporter, 20 h. Potency, µM (top dose mostly 53.6 µM), inactives show at the highest dose activity change, negative = inhibition, most hits filed as inhibitors; note: % is set by controls: 0 for no effect and ±100 for the full control effect; nearly all actives have a fitted effect of over 60% in size
Target sequence (P51450 whole entry, looked up, the tested form may be a part): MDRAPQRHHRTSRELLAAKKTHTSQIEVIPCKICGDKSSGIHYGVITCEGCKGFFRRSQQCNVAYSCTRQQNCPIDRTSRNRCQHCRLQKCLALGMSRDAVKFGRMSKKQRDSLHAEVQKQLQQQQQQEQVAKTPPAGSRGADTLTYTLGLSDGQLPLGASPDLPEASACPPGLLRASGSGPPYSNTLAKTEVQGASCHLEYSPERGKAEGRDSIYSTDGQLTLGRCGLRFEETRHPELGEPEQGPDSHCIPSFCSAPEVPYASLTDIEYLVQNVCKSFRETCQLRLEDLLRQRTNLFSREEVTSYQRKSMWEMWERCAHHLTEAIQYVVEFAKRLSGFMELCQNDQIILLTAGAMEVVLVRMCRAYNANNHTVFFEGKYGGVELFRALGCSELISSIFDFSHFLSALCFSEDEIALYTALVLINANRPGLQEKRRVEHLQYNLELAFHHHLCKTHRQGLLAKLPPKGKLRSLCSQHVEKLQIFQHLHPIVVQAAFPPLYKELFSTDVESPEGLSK
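Luciferase reporter read in Schneider cells carrying Gal4-RORγ (mouse) and UAS-Photinus luciferase; cells given compound 1 h before 700 uM copper sulfate induction, then incubated 20 h at ambient temperature.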
TGFb SMAD3 inh – qHTS for Inhibitors of TGF-b; HepG2 CAGA-GFP TGF-b/SMAD3 reporter, GFP fluorescence, 18 h; TGF-beta stimulated, 500 pg/mL final; Potency, µM (top dose mostly 46.1 µM), for inactives: at the top dose activity, negative = inhibition, hits mostly inhibitors; actives 1.2% (n = 410,000); AID 588855, 2011; note: % is set by controls: 0 for no effect and ±100 for the full control effect; nearly all actives have a fitted effect of over 65% in size
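GFP signal (ex488/em500-530) from TGF-beta-stimulated HEPG2 CAGA-GFP cells, 500 pg/mL final, 18 h at 37 degrees C in DMEM plus 1% FBS, normalized to unstimulated and DMSO-stimulated controls.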
HepG2 tox – qHTS for Inhibitors of TGF-b: Cytotox Counterscreen; HepG2 CAGA-GFP viability, ATP luminescence, 18 h; Potency, µM (series often up to 46.1 µM), for the others: at the top dose activity change, negative = cytotoxicity, most hits filed as cytotoxic; actives 0.76% (n = 410,000); AID 588856, 2011
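HepG2 CAGA-GFP cells (1000/well, DMEM with 1% FBS) received compound, then TGF-beta at 500 pg/mL final, and were incubated 18 hours at 37 degrees C. Viability was read by CellTiter-Glo luminescence. Media-only wells were set as complete cell-killing and DMSO as no toxicity.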
Gal4-VP16 FLuc – VP16 counterscreen qHTS for inhibitors of ROR gamma transcriptional activity | AID 2546, 2010 | Drosophila S2 Gal4-VP16 UAS-luciferase, luminescence, 20 h | Potency, µM (titrated, usually from 53.6 µM), without a hit: at the top dose activity, negative = inhibition, actives largely listed as inhibitors | actives 3.5% (n = 310,000);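 note: Gal4-VP16 expression switched on by copper sulfate through the metallothionein promoter; % is set by controls: 0 for no effect and ±100 for the full control effect; nearly all actives have a fitted effect of over 50% in size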
ATXN2 expr inh – Primary qHTS for Inhibitors of ATXN expression; HEK-293 ATXN2-luciferase reporter, luminescence, 24 h; Potency, µM (series often up to 57 µM), for the others: at the highest dose activity change, negative = inhibition, usual class: inhibitors; actives 0.72% (n = 360,000); AID 1745845, 2022; note: % is set by controls: 0 for no effect and ±100 for the full control effect; nearly all actives have a fitted effect of over 55% in size
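qHTS (up to 57 uM final) was run with 24 h compound exposure of reporter cells at 37 °C. Each well was multiplexed: SteadyGlo luminescence measured ATXN2-luciferase expression after a fluorogenic Gly-Phe-AFC viability readout (25 uM final).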
S2 tox – Viability Counterscreen for Primary qHTS for Inhibitors of ATXN expression | actives 0.49% (n = 400,000) | Potency, µM (highest dose often 56.7 µM), usual class: cytotoxic | S2 cells (HEK-293 line with an ATXN2-luciferase reporter) viability, CellTiter-Fluor protease fluorescence, 24 h; note: nearly all actives have a fitted effect of over 40% in size
Starred values were filed as active, the others as inactive; i = inactive; u = inconclusive; x = not tested or not shown. Calls come from the whole dose curve; as a rule, active = well fitted curve in the direction sought with a large enough effect; inconclusive = small, poorly fitted or top-dose-only effect, or another doubt; inactive = no such curve, though single readings can be large; an effect the other way counts as inactive or inconclusive. Potency is the fitted concentration of half-maximal effect.

SMILES | RORg inh | TGFb SMAD3 inh | HepG2 tox | Gal4-VP16 FLuc | ATXN2 expr inh | S2 tox
Cc1ccccc1OCC(=O)Nc1nc(-c2ccncc2)cs1 | x | -5% | -28% | x | -15% | u
Cc1ccc(-n2ncc(C(=O)NC3CCCCC3)c2C2CCN(C(=O)OC(C)(C)C)CC2)cc1 | x | 0% | -30% | x | x | x
c1coc(-c2ccccc2CN2CCOc3ccc(CN4CCOCC4)cc3C2)c1 | x | x | x | x | x | i
Cc1cc(C)c(NC(=O)c2cc(S(=O)(=O)N3CCN(c4ccccc4F)CC3)ccc2F)c(C)c1 | x | -17% | 0% | x | 8% | i
CC1CCN(C(=O)c2cnn(-c3cccc(Cl)c3)c2C2CCN(C(=O)OC(C)(C)C)CC2)CC1 | x | u | 5% | x | x | x
O=C(CCCl)NCCc1ccccc1 | x | x | x | x | 9% | i
Cc1onc(-c2ccccc2Cl)c1C(=O)NC(=S)NCCc1ccccc1 | 10µM* | -46% | -9% | 20µM* | -7% | i
CCCn1c(C)cc(C(=O)COC(=O)c2ccc[nH]c2=O)c1C | 4µM* | -6% | 0% | 6.3µM* | u | i
CC(C)(C)NC(=O)C(c1ccc(-c2ccccc2)cc1)N(C[C@H]1CC[C@@H]([C@@H]2CC[C@H](CO)O2)O1)C(=O)c1ccc(-c2ccccc2)cc1 (stereo partly drawn) | x | u | -2% | x | u | x
COc1ccc2c(c1)OC1=C(C(=O)CCC1)C2C1=C(O)CCCC1=O (stereo not drawn) | 11µM* | -23% | -21% | 10% | -8% | i
O=C(O)CSCC(=O)Nc1ccc(C2CCCCC2)cc1 | 2.2µM* | -4% | -84% | 3.2µM* | 2.2µM* | i
COc1ccccc1C1CN(Cc2cccc(O)c2)Cc2ccccc2O1 (stereo not drawn) | x | x | x | x | x | i
CC1(Cc2ccc(C(F)(F)F)o2)C(=O)Nc2ccc(-c3cccc(C(F)(F)F)c3)cc21 (stereo not drawn) | x | 14µM* | 18µM* | x | u | i
Cc1c(-c2ccc(Cl)cc2)oc(=O)c2c(N)n(-c3ccccc3)nc12 | 7.9µM* | -11% | 0% | u | -15% | u
COC(=O)c1cccnc1NC(=S)NC1CCCCC1 | 0.63µM* | 5% | -15% | 1.3µM* | -24% | i
Cc1cc(C)c2ccc(NN)nc2c1O | 6.3µM* | -28% | -4% | 10µM* | -27% | u
COc1ccc(Cn2ccc(=O)c(Cc3c(Cl)cccc3Cl)c2C)cc1 | 16µM* | -28% | -2% | 16µM* | -14% | i
O=C(NNc1ccc([N+](=O)[O-])cc1)c1ccccc1Cl | 19% | -7% | -4% | -16% | x | i
O=[N+]([O-])/C=C/c1cn(Cc2ccc(F)cc2)c2ccccc12 | u | 7.9µM* | -59% | u | u | u
COc1cc(C(=O)O/N=C2/C=C(C)C(=O)C=C2C)cc(OC)c1OC | -38% | -3% | -22% | -14% | -9% | i
CCNC(=S)N(Cc1ccco1)Cc1cc2cc(OCC)ccc2[nH]c1=O | 18µM* | -7% | -5% | u | u | u
COc1ccccc1N1CCN(C(=O)C2CCC(Cn3c(=S)[nH]c4ccccc4c3=O)CC2)CC1 (stereo not drawn) | 2.5µM* | u | -14% | 5µM* | x | x
Cc1cc(/C=N/n2c(COc3ccccc3)nc3ccccc3c2=O)c(O)c([N+](=O)[O-])c1 | u | 16µM* | -19% | u | u | u
CC(=O)C[C@H]1c2cc(F)cc(F)c2S(=O)(=O)N1C1CCN(Cc2ccccc2)CC1 | x | -20% | 3% | x | x | x
COC1=CC(=O)C=C(OC)C1(O)CC(C)=O | x | -10% | -8% | x | u | i
SMILES | RORg inh | TGFb SMAD3 inh | HepG2 tox | Gal4-VP16 FLuc | ATXN2 expr inh | S2 tox
CC(C)NC(=O)CN1C(=O)c2ccccc2S1(=O)=O | 1% | -1% | 3% | -9% | -5% | i
Cc1ccc(C)c(/C=N/Nc2ccccn2)c1 | 10µM* | -2% | -1% | 0% | 31% | i
O=C1NC(=O)[C@@H](c2cn3c4c(cccc24)CCC3)[C@H]1c1c[nH]c2ccccc12 | x | x | x | x | -21% | x
CCCc1cc(=O)[nH]c(SC/C=C/c2ccccc2)n1 | x | -4% | 7% | x | 24% | i
O=[N+]([O-])c1ccc(C(c2sc3nc(-c4ccco4)nn3c2O)N2CCC3(CC2)OCCO3)cc1 (stereo not drawn) | x | 15% | 7% | x | 8% | i
CC(C)(C)c1ccccc1NC(=S)NC1CCCCC1 | 1.8µM* | -12% | -8% | 6.3µM* | -7% | i
O=Cc1cc(N=Nc2ccccc2Cl)ccc1O | 11µM* | u | -17% | 6% | -32% | 34µM*
COc1ccc(S(=O)(=O)N2CCN(c3nc(-c4ccccc4)nc4ccccc34)CC2)cc1 | x | -20% | -34% | x | x | x
CCn1c(-c2ccccc2F)nc2cc(NC(C)=O)cc(C(=O)NCc3ncc(C)[nH]3)c21 | x | x | x | x | x | i
O=C(NC(=S)NC1CCCCC1)c1ccc(F)cc1 | 3.2µM* | 1% | -6% | 4.5µM* | 51% | i
CCOC(=O)C/C(=N\Nc1ncnc2ccccc12)c1ccccc1 | 6.3µM* | 3% | -19% | 6.3µM* | 87% | i
CCOC(=O)c1sc(N2N=C(C)C(N=Nc3cccc(C)c3)C2=O)nc1C (stereo not drawn) | 11µM* | 0% | -12% | u | -13% | i
COCCNc1nc(NCCOC)c2sc(-c3ccccc3)cc2n1 | x | -2% | -29% | x | -17% | i
COc1cccc(-c2cnc3c(NC(C)=O)cc(-c4cccc(C(=O)NCCN(C)C)c4)cn23)c1 | x | u | 13µM* | x | u | u
Cn1c(-c2sccc2OCc2ccc(Cl)cc2Cl)n[nH]c1=S | 2.8µM* | -21% | -28% | 7.1µM* | -2% | i
Cn1c(-c2sc(=S)n(-c3ccccc3)c2N)nc2ccccc21 | 7.9µM* | 34% | 7% | -2% | -12% | i
CCCCOCCOc1nc(-c2ccc(C(=O)O)c(F)c2)sc1C | x | x | x | x | 30% | x
CCOC(=O)C(CC)Sc1ccc2nnc(-c3ccc(F)cc3)n2n1 (stereo not drawn) | x | -11% | -27% | x | x | x
O=C(CCC(=O)N/N=C/c1ccco1)N/N=C/c1ccco1 | 8% | 0% | 14% | -2% | -16% | i

Source: PubChem BioAssay
